Results on 39 sequences are retold here after the OligoGym collection.
Also: reference of the scale not given here.

In the first assay the target is TAF3. The assay is described as follows: pooled miR-30 sensor sort-seq; sequence = guide strand. The conditions noted are these: shRNA.
As for TTCTTGAGAAGACACAATGGGT, the sensor-assay potency score (higher = more potent) was -1.17.
In the case of TTGTCCTTCTTCTTGTTCGCAC, the sensor-assay potency score (higher = more potent) was found to be 0.171.
TTCAGCTTCAGGACTATCCAGT came in with a sensor-assay potency score (higher = more potent) of -0.217.

The target of a further assay is TAF4. Described as above. The conditions noted are these: shRNA.
For TAGACATACACCTACATAGTAA, the sensor-assay potency score (higher = more potent) is -0.674.
The same measure, in the same setting: the figure for TTAATGTCATCATCGTCCCGAA is -0.403; for TACATCTGGATGTAATTCCGTT it is -0.473.
The same measure, in the same setting: the figure for TATTTTTCTGTGCAGCAGCTGC is -0.881; for TATTCTTGCACTTTCTTCTGAC it is 0.569; for TTAACTGTTCTGGATCTTCTTG it is -0.704.
The sequence TAACTGTTCTGGATCTTCTTGT yielded a sensor-assay potency score (higher = more potent) of 0.732.
On the same count and under the same terms, then TTACCTATTTCTAATATTCTTC, with -0.515.
Same read-out and setting: the figure for TTTGTCGCGTGAACTGTCTGGG is 0.638; for TACATAACTTACTACATCTGGA it is -0.0503.
Same read-out and setting: the figure for ATTAATGTCATCATCGTCCCGA is 0.127.
In turn, TTAAGTTCTCGGTATAACCTGC returned a sensor-assay potency score (higher = more potent) of 0.0759.

The next assay concerns the target TAF5. The description is as above. The following applies: shRNA.
Take TATCTGTTGCTTACTACGCGGC: the sensor-assay potency score (higher = more potent) is -0.346.
The same measure, in the same setting: the figure for TAAGACTAGATAATACTCGTAG is 0.809; for TTATCTTATCCAACTTATCTGA it is -0.244.
On the same count and under the same terms, then TAATCGAACTGTATTATCCATT, with -0.885.
TTGTTTGACACTACGAAGCTTT: the sensor-assay potency score (higher = more potent) amounted to 0.143.
TAATACTCGTAGGTCATCCTGG had a sensor-assay potency score (higher = more potent) of 0.422.
On the same count and under the same terms, then TATCTGAATCTTTCAACTCAGG, with -1.06; and TAAGTGAACAGACTGTATCAGT, with -0.556.
On the same count and under the same terms, then TTGAATCTGCAAAACCTCCAGC, with 0.0484; and TATCTTATCCAACTTATCTGAA, with -0.846; and TAGTATTCTTCATACATTGTGG, with -0.781.
Same read-out and setting: then TTGATTGTAGACTAGCTCCAAG, with -0.676.

For a further assay, the target named is TARBP2. The assay is described as above. The following applies: shRNA.
As for TTTCGTAGAGAATCCCAGGTGC, the sensor-assay potency score (higher = more potent) is 0.652.
As for TTTCTGCACCACCAGCTCCTGC, the sensor-assay potency score (higher = more potent) was -1.56.
With TAGGACTACAGATGGAACTGGG, the sensor-assay potency score (higher = more potent) came out at 0.0896.
Turning to TGCTGCAGCAGTAAAAACCGGA, the sensor-assay potency score (higher = more potent) is -0.386.
Still for that read-out and setting: then TTGCAGAGCCATGACACACAGT, with -0.909.
Same read-out and setting: the figure for TATTCTGGTCCCATACTCCTGC is 0.18; for TCCTGCAGAAGGCTGATCGGGG it is -1.33; for TGAATTTCGTAGAGAATCCCAG it is -0.515.
Still for that read-out and setting: the figure for TTTCGAAGACCATCCAGGCGGG is -0.916; for TTCTCTCCTACTGAATTTCGTA it is -0.854.
In turn, TTTGAGAAGGTCGTACACAGGC displayed a sensor-assay potency score (higher = more potent) of -0.0476.
Still for that read-out and setting: then TCGTACACAGGCGTCTTCCCTA, with -0.68.
